# Reference: PubChem BioAssay (EPA / NIEHS)
# Values joined by “and” are separate entries in the source; they are usually repeats but may differ in a detail not shown here. Identical values can stand only once. Records with an inconclusive call do not appear. Active and inactive are the calls of the source. How the source made its calls: active means hit-call score of the fitted dose curve at least 0.9, where 1 is the maximum; inconclusive means response in the unintended direction; inactive means score below 0.9.
# How the values were obtained:
# [1] = biological target: human Aurora Kinase A - serine/threonine-protein Kinase 6 (AurA), AURKA (gene 6790) (UniProt O14965); assay: NVS_ENZ_hAurA: NovaScreen (NVS) Enzymatic Assay for human Aurora Kinase A - serine/threonine-protein Kinase 6 (AurA) (AID 2283142)
# Chain of human Aurora Kinase A - serine/threonine-protein Kinase 6 (AurA), AURKA (gene 6790) (O14965 whole entry, looked up): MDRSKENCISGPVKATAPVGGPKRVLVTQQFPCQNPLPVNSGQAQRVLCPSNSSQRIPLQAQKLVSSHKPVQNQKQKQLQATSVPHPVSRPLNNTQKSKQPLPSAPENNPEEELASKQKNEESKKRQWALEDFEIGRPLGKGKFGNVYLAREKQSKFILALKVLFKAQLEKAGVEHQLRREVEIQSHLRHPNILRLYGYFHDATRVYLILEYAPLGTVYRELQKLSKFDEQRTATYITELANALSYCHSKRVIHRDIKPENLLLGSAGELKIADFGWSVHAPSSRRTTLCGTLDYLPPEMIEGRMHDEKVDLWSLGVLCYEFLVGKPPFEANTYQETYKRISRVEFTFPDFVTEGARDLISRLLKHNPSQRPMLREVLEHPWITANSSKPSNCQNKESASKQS
# Method in brief: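 Cell-free enzymatic assay with human Aurora A, 1 hour after dosing. Fluorescent substrate turnover detected after electrophoretic mobility shift separation of substrate and product. Screened at 25 uM, actives retested in concentration-response up to 50 uM.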
# [2] = biological target: human Ephrin type-B Receptor 1 (EphB1), EPHB1 (gene 2047) (UniProt P54762); assay: NVS_ENZ_hEphB1: NovaScreen (NVS) Enzymatic Assay for human Ephrin type-B Receptor 1 (EphB1) (AID 2283154)
# Chain of human Ephrin type-B Receptor 1 (EphB1), EPHB1 (gene 2047) (P54762 whole entry, looked up): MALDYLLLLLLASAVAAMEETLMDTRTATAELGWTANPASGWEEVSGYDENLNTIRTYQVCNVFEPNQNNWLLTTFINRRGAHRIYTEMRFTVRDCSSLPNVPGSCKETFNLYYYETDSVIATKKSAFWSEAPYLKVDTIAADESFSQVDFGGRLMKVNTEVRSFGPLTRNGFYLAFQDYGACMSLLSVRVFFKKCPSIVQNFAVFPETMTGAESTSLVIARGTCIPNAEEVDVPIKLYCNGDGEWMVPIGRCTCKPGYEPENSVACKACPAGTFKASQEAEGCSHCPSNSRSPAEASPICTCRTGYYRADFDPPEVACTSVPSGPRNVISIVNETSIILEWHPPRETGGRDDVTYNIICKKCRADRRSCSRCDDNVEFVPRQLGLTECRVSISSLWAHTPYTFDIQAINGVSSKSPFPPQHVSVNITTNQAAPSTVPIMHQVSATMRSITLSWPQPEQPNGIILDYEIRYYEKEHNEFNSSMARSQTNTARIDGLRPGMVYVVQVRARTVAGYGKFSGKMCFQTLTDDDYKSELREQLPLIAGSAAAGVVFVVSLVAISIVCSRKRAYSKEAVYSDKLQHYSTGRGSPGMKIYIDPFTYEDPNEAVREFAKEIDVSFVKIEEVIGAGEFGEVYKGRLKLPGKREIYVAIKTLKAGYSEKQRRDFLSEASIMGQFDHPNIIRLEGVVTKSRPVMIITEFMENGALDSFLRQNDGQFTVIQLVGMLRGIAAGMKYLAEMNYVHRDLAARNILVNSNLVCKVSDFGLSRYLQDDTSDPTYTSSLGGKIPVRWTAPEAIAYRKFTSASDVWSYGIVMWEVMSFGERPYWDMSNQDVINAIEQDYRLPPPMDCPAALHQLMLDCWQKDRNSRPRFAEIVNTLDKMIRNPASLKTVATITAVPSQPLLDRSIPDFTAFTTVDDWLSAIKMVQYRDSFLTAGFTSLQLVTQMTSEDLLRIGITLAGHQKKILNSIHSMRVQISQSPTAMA
# Method in brief: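 Cell-free kinase assay with recombinant enzyme, fluorescent substrate and electrophoretic mobility-shift separation of substrate and product; read 1 h after dosing. Single-concentration duplicate screen at 25 uM; loss of signal versus DMSO baseline.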
# [3] = biological target: human Casein Kinase 2- alpha 2 beta 2 (CK2a2b2), CSNK2A1 (gene 1457) (UniProt P68400); assay: NVS_ENZ_hCK2a2b2: NovaScreen (NVS) Enzymatic Assay for human Casein Kinase 2- alpha 2 beta 2 (CK2a2b2) (AID 2283147)
# Chain of human Casein Kinase 2- alpha 2 beta 2 (CK2a2b2), CSNK2A1 (gene 1457) (P68400 whole entry, looked up): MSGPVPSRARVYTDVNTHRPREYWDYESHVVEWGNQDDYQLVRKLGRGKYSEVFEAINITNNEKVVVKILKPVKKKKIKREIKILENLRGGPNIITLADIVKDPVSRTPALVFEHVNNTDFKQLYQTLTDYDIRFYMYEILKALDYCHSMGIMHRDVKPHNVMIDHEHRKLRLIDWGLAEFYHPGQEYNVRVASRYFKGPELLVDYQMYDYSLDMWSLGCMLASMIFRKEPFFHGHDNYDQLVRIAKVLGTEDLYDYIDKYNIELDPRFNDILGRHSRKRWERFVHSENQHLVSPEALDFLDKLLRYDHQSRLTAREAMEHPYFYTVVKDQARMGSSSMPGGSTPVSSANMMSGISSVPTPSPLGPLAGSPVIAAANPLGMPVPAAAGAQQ
# Method in brief: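 Cell-free recombinant CK2 α2β2 holoenzyme with a fluorescent peptide substrate; product separated by electrophoretic mobility shift and read 1 h after dosing. Single-point screen at 25 uM in duplicate; actives were followed with concentration-response up to 50 uM versus DMSO.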
# [4] = biological target: human Elastase, ELANE (gene 1991) (UniProt P08246); assay: NVS_ENZ_hElastase: NovaScreen (NVS) Enzymatic Assay for human Elastase (AID 2283153)
# Chain of human Elastase, ELANE (gene 1991) (P08246 whole entry, looked up): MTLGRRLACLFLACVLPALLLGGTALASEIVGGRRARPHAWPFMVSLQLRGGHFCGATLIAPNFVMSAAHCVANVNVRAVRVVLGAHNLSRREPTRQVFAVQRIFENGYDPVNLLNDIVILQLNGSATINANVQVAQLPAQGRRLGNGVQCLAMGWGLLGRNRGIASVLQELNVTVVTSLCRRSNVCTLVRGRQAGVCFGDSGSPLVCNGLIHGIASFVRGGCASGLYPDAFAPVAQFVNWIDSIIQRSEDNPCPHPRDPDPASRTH
# Method in brief: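 Cell-free elastase from human neutrophils, 1.5 h after dosing, activity read by absorbance. Primary screen in duplicate at 25 uM; hits (e.g., 30% inhibition) rerun in singleton concentration-response up to 50 uM, fitted versus DMSO.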
# [5] = biological target: human Colony Stimulating Factor 1 Receptor (CSF1R), CSF1R (gene 1436) (UniProt P07333); assay: NVS_ENZ_hCSF1R: NovaScreen (NVS) Enzymatic Assay for human Colony Stimulating Factor 1 Receptor (CSF1R) (AID 2283150)
# Chain of human Colony Stimulating Factor 1 Receptor (CSF1R), CSF1R (gene 1436) (P07333 whole entry, looked up): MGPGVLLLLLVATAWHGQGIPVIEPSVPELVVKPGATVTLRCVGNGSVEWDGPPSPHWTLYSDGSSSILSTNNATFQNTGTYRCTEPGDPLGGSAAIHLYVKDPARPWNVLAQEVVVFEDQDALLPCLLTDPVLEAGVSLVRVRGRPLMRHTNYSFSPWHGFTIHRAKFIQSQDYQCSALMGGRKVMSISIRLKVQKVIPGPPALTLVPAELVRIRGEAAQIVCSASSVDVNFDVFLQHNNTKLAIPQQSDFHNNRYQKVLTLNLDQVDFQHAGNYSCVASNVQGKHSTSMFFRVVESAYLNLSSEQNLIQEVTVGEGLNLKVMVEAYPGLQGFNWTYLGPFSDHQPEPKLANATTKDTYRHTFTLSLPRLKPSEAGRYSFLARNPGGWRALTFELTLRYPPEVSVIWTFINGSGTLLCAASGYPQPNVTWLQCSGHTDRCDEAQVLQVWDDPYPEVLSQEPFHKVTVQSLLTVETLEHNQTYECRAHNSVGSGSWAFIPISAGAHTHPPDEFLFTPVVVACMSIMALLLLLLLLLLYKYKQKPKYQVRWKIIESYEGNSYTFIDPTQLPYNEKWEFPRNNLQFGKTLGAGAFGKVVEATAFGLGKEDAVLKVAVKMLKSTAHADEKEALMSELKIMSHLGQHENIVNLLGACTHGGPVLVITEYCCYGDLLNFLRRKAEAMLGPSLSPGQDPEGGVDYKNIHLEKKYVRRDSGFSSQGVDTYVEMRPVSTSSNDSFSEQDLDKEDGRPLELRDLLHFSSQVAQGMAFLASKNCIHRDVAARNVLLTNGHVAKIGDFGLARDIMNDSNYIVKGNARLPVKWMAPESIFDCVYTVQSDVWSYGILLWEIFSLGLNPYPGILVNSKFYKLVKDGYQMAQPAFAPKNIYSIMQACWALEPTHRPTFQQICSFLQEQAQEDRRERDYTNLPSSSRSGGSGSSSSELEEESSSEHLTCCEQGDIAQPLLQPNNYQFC
# Method in brief: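 Cell-free recombinant human CSF1R kinase with fluorescent substrate, product separated by electrophoretic mobility shift; read 1 h after dosing. Primary screen at 25 uM in duplicate, actives then in concentration-response up to 50 uM, relative to DMSO.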
# CDK2 (gene 1017) = CDK2 (gene 1017) (UniProt P24941); assay: NVS_ENZ_hCDK2: NovaScreen (NVS) Enzymatic Assay for human Cyclin-Cependent Kinase 2 (CDK2) (AID 2283144)
# Method in brief: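 Cell-free recombinant human CDK2 with fluorescent substrate, product separated by electrophoretic mobility shift; 1 hr read. Primary screen at 25 uM in duplicate, actives retested in concentration-response up to 50 uM; loss of signal versus DMSO.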
# [6] = biological target: human Caspase 8 (CASP8), CASP8 (gene 841) (UniProt Q14790); assay: NVS_ENZ_hCASP8: NovaScreen (NVS) Enzymatic Assay for human Caspase 8 (CASP8) (AID 2283146)
# Chain of human Caspase 8 (CASP8), CASP8 (gene 841) (Q14790 whole entry, looked up): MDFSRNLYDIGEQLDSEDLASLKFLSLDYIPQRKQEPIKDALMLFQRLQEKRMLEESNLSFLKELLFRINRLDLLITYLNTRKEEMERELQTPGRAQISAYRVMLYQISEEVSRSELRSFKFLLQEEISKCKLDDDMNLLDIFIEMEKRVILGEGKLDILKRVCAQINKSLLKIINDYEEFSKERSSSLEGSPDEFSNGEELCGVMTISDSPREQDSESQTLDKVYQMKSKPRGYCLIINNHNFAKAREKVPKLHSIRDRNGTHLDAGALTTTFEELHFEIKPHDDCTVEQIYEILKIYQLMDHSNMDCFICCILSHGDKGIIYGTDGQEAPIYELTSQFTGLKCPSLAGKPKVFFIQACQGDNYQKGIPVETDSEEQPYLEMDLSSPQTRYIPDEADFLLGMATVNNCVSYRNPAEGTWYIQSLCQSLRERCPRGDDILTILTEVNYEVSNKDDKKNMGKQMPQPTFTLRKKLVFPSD
# Method in brief: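 E. coli-expressed enzyme was used in a cell-free fluorogenic substrate assay read 1 h after dosing. Loss of signal was scored relative to DMSO, and the primary screen was run in duplicate at 25 uM.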
# [7] = biological target: human Dual Specificity Protein Phosphatase 3 (DUSP3), DUSP3 (gene 1845) (UniProt P51452); assay: NVS_ENZ_hDUSP3: NovaScreen (NVS) Enzymatic Assay for human Dual Specificity Protein Phosphatase 3 (DUSP3) (AID 2283152);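 further: phosphatase activity of recombinant human DUSP3 on a fluorogenic substrate without cells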
# Chain of human Dual Specificity Protein Phosphatase 3 (DUSP3), DUSP3 (gene 1845) (P51452 whole entry, looked up): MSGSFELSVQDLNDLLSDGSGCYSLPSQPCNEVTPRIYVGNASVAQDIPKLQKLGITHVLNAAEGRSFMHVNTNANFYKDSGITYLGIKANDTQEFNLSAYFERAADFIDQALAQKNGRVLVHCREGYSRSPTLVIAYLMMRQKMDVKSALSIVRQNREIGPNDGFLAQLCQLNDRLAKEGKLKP
# Method in brief: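 Cell-free assay with recombinant human DUSP3 and fluorogenic substrate, read by fluorescence intensity. Primary screen ran duplicate at 25 uM; actives followed up in concentration series; loss of signal versus DMSO scored.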
# [8] = biological target: human Casein Kinase 1-delta (CK1D), CSNK1D (gene 1453) (UniProt P48730); assay: NVS_ENZ_hCK1D: NovaScreen (NVS) Enzymatic Assay for human Casein Kinase 1-delta (CK1D) (AID 2283148)
# Chain of human Casein Kinase 1-delta (CK1D), CSNK1D (gene 1453) (P48730 whole entry, looked up): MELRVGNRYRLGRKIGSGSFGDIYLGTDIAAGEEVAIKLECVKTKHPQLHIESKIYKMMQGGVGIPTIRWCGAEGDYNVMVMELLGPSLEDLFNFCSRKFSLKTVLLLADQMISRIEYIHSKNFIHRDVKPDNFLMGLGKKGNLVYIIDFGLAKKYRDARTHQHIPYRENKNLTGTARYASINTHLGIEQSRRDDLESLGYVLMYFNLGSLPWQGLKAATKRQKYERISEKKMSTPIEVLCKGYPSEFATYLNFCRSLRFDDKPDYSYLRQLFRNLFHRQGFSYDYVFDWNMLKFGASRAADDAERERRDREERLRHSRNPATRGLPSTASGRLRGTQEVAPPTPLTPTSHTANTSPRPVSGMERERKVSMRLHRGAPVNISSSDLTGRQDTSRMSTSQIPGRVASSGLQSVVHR
# Method in brief: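 Recombinant human CK1-delta, cell-free; fluorescent substrate with electrophoretic mobility-shift separation of product, read 1 h after dosing. Single 25 uM duplicate screen, then concentration-response up to 50 uM; loss of signal vs DMSO.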
structure (smiles),measurement,setting,value
CCC(C)(C)C(=O)OC1=C(c2ccc(Cl)cc2Cl)C(=O)OC12CCCCC2,outcome,[1],inactive
CNC(=O)CSP(=S)(OC)OC,outcome,[2],inactive
CCC(C)(NC(=O)c1cc(Cl)c(C)c(Cl)c1)C(=O)CCl (configuration not stated),outcome,[3],inactive
COP(=S)(OC)Oc1ccc([N+](=O)[O-])cc1,outcome,[4],inactive
CC(C)(C)C(O)C(Oc1ccc(Cl)cc1)n1cncn1 (configuration not stated),outcome,[5],inactive
CCOC1Oc2ccc(OS(C)(=O)=O)cc2C1(C)C (configuration not stated),outcome,[5],inactive
O=C(O)CCCOc1ccc(Cl)cc1Cl,AC50,[3],19 µM (active)
CN1CSC(=S)N(C)C1,outcome,CDK2 (gene 1017),inactive
COc1nn(CSP(=S)(OC)OC)c(=O)s1,outcome,[6],inactive
Oc1cc(Cl)ccc1Oc1ccc(Cl)cc1Cl,outcome,[6],inactive
same,outcome,[5],inactive
same,outcome,[7],inactive
same,outcome,[4],inactive
CCCN(CCOc1c(Cl)cc(Cl)cc1Cl)C(=O)n1ccnc1,outcome,[7],inactive
Oc1ccc(Cl)cc1Cc1ccccc1,AC50,[8],25.2 µM (active) and 21.9 µM (active)
same,outcome,[7],inactive
same,outcome,[2],inactive
